A selection: hits, their analogues and other compounds. The true share with any hit is near 2.6%.
TLR9-MyD88 inh: inhibitors of TLR9-MyD88 association in cells, primary screen, cell-based, CHO, BLA complementation, fluorescence. inhibition, % at 4.98 µM. 340,000 compounds, 0.21% hits. CCF4 FRET ratio. Toll-like receptor 9 (Homo sapiens) + Myeloid differentiation primary response protein …;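 active = inhibition above the mean over all tested compounds plus 3 SD, cut at about 21% in these data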;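 also: 0% = DMSO only wells and 100% = clavulanate BLA inhibitor control wells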
Target sequence (Q99836 whole entry, looked up): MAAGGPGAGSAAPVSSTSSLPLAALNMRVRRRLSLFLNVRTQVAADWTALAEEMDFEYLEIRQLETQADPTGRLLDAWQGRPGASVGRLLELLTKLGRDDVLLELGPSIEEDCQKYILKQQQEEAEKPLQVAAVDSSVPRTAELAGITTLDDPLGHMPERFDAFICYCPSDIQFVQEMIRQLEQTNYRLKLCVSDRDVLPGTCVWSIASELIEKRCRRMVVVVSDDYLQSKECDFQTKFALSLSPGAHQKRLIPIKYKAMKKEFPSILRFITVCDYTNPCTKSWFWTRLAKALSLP
Target sequence (Q9NR96 whole entry, looked up): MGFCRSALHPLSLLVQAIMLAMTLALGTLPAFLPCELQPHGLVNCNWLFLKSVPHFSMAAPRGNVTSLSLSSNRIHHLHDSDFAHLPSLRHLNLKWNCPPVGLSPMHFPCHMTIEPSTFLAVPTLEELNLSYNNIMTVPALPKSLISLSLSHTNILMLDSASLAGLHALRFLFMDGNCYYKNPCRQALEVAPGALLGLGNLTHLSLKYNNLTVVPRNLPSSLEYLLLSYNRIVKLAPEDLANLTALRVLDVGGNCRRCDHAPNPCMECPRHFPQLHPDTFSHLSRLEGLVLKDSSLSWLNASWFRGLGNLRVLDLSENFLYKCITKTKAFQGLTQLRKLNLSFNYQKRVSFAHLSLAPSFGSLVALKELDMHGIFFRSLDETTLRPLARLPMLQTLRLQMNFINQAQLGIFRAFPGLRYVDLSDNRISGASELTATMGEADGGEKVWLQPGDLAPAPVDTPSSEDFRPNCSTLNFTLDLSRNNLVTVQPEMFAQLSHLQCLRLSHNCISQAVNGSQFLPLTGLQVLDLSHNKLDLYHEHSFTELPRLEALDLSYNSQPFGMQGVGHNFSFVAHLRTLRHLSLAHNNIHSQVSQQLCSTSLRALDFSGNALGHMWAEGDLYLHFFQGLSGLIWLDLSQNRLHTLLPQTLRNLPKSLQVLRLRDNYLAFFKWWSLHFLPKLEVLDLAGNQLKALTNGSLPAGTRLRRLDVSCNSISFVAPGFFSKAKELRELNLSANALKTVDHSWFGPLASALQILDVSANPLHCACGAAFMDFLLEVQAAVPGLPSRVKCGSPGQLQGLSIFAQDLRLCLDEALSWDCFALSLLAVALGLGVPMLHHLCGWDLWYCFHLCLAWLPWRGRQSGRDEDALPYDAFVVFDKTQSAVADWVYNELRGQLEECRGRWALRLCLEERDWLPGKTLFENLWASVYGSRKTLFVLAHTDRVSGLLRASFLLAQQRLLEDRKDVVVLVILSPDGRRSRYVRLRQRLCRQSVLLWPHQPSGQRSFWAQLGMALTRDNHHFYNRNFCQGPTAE
NOD2-RIPK2 inh: NOD2-RIPK2 binding disruptors in cells, primary screen, fluorescence, CHO cells, BLA complementation; CCF4 ratio; inhibition, % at 4.98 µM; 360,000 compounds, 0.38% hits; AID 624267, 2012; in the data active = inhibition above about 21%;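 also: 0% = vehicle only and 100% = reference blocker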
Exocytosis inh: LAMP-1 surface exposure blockers, TALL-104 cells – cell-based, flow cytometry, MLPCN library, primary screen; TALL-104 LAMP-1 surface exposure; cells stimulated with thapsigargin and PMA; inhibition, % at 10 µM; 360,000 compounds, 0.66% hits; AID 651702, 2012;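 active = inhibition above about 55%, limit read from the data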
PRMT1 FP inh: PRMT1 methyltransferase inhibitors, primary screen, biochemical, fluorescence polarization; Protein arginine N-methyltransferase 1 (Homo sapiens), Q99873; recombinant PRMT1, activity-based probe fluorescence polarization; inhibition, % at 2.79 µM; 370,000 compounds, 1.3% hits; AID 652257, 2013;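 active = inhibition above about 21% made by adding two undisclosed values, limit read from the data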
TLR4-MyD88 BLA: inhibitors of TLR4-MyD88 association in cells, primary screen, cell-based, HeLa CL3-4, BLA complementation, FRET ratio | HeLa CL3-4 TLR4/MyD88 BLA complementation | inhibition, % at 8.4 µM | 200,000 compounds, 0.18% hits; in the data active = inhibition above about 25%;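 also: 0% = vehicle and 100% = reference inhibitor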
ABHD5 PLIN5 PPI: ABHD5-PLIN5 interaction inhibitors, primary screen, cell lysate, split luciferase complementation, luminescence; Split G. princeps luciferase complementation, 4 h; inhibition, % at 4 µM; 360,000 compounds, 0.78% hits;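 active = inhibition above the mean inhibition across every tested compound plus 3 SD, cut at about 22% in these data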;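 also: 0% = DMSO only wells and the 100% control is not disclosed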
Exocytosis CP01: inhibitors of lytic granule exocytosis, confirmation, TALL-104 cells, flow cytometry, Cherry Pick01. 1,500 compounds, 11% hits. shares compounds with Exocytosis inh. inhibition, % at 10 µM. AID 651954, 2012. LAMP-1 externalization; stimulated with PMA plus thapsigargin; in the data active = inhibition above about 60%;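 also: 0% = stimulated vehicle wells and 100% = unstimulated wells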
PRMT1 inh conf: PRMT1 methyltransferase inhibitors, confirmation, biochemical, fluorescence polarization, triplicate; inhibition, % at 2.79 µM; 3,300 compounds, 42% hits; shares compounds with PRMT1 FP inh; AID 687036, 2013; recombinant His-PRMT1, activity-based probe fluorescence polarization;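 active = mean inhibition across replicates above the hit cutoff derived for the earlier primary screen, cut at about 22% in these data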
* = called active by the depositor; · = not tested or not shown.

SMILES	TLR9-MyD88 inh	NOD2-RIPK2 inh	Exocytosis inh	PRMT1 FP inh	TLR4-MyD88 BLA	ABHD5 PLIN5 PPI	PRMT1 inh conf	others
C=CCn1c(O)c(C(C)=Nc2cccc(C(=O)O)c2)c(=O)[nH]c1=O	2	-5	1	3	·	2	·
CCOC(=O)[C@]12Cc3cc(C)ccc3[C@H]1N(C)C(=O)c1ccccc12	·	-14	-4	-1	·	5	·
CCN(CC)C(=O)COc1cc(C)cc2oc(=O)c3c(c12)CCCC3	5	-4	-4	1	·	0	·
CN(C(=O)Cc1ccc2c(c1)OCO2)C1CCCN(Cc2ccccc2F)C1 (stereo unspecified)	-1	-1	-5	-1	·	1	·
Cc1cc(N2CCNC[C@H]2C)ccc1N1CC[C@@H](O)C1	·	·	·	51*	·	·	8
O=[N+]([O-])c1ccc(N2CCOCC2)c2c1no[n+]2[O-]	1	-2	22	27*	·	6	2
C[N+](C)(C)Cc1ccccc1	-2	-10	-4	0	7	-1	·
CC(C)(C)c1ccc(S(=O)(=O)N2CC3CC(C2)c2cccc(=O)n2C3)cc1 (stereo unspecified)	-4	-4	0	-2	1	-8	·
Cc1cccc(N2C(=O)NC(=O)/C(=C/c3cc4c(cc3[N+](=O)[O-])OCO4)C2=O)c1	12	-3	-4	28*	-1	2	55*
O=[N+]([O-])c1ccc(NCc2ccccc2)c2nonc12	·	·	·	168*	14	·	159*
COc1ccc(C(C)=O)cc1Cc1c(O)[nH]c(=S)[nH]c1=O	5	-3	-11	28*	·	-6	-1
CC(NC(=O)Oc1ccccc1)C(c1cccs1)N1CCOCC1 (stereo unspecified)	-6	-14	-3	-1	5	-2	·
O=C1CC(=O)N(c2ccc(Cl)cc2)C(=O)N1	-12	-4	-14	4	·	9	·
Cc1cccc(CNCCc2c[nH]c3ccccc23)c1	-8	8	80*	0	·	2	·	Exocytosis CP01=-11
Cc1nc(CCl)cc(=O)[nH]1	5	5	1	1	1	-7	·
CCOc1ccc(C(C)=O)cc1Cc1c(O)[nH]c(=S)[nH]c1=O	-8	-2	-4	9	·	2	·
CC(Cc1ccc(O)cc1)NCC(O)c1ccc(O)c(O)c1 (stereo unspecified)	-8	12	66*	25*	·	-4	11	Exocytosis CP01=-2
CN(C)C(=O)CSc1nnc([C@@H](N)Cc2ccccc2)o1	7	-1	1	5	13	1	·
COC(=O)COc1ccc(/C=C2\C(=O)NC(=S)N(c3ccc(C)cc3)C2=O)cc1OC	-4	-4	-2	32*	·	-8	27*
CC(C)c1onc(C(=O)N2CCC3(CC2)OCCO3)c1[N+](=O)[O-]	2	-4	-1	1	·	2	·
CCN(CC(=O)Nc1ccc(C#N)c(Cl)c1)CC(=O)NC1CCS(=O)(=O)C1 (stereo unspecified)	-3	-8	-2	3	·	-2	·
CCOC(=O)c1cc(C)sc1/N=C/C1C(=O)NC(=S)NC1=O	-3	-10	-2	86*	-19	-9	9
CC1CN1P(=S)(c1ccccc1)N1CC1C (stereo unspecified)	-10	-8	-5	36*	·	-5	3
O=C(OCC(=O)c1ccc([N+](=O)[O-])cc1)/C(=C/c1ccc(Cl)cc1)NC(=O)c1ccccc1	-11	-12	-2	46*	-16	-14	3
CC/C(=C\C=C\[C@@H]1C=C[C@@H]2CCC[C@H]2[C@@H]1C(=O)c1ccc[nH]1)[C@@H]1O[C@@H]([C@@H](C)C(=O)O)CC[C@@H]1C	·	·	·	·	-12	·	·
SMILES	TLR9-MyD88 inh	NOD2-RIPK2 inh	Exocytosis inh	PRMT1 FP inh	TLR4-MyD88 BLA	ABHD5 PLIN5 PPI	PRMT1 inh conf	others
COC(=O)N(c1ccccc1)P1(=S)OCCO1	-10	-14	-2	30*	0	-18	44*
O=C(Nc1nccs1)c1c(O)c2c(n(Cc3ccco3)c1=O)CCCC2	-5	-4	-4	1	·	9	·
CCOC(=O)c1cc2c(cn1)[C@H](CCO)NC2	-11	-5	-1	0	·	6	·
Oc1ccccc1CN(CCc1ccccc1)Cc1ccccc1	5	5	26	1	·	-2	·
O=C1NC(=O)C(=Cc2ccc(SC3CCCCC3)o2)C(=O)N1	14	-9	4	26*	10	17	4
Cn1cccc1/C=C1/C(=O)NC(=S)N(Cc2ccc(F)cc2)C1=O	10	-2	58*	27*	·	9	65*
CCOc1ccc(N2C(=O)/C(=C/c3ccco3)C(=O)NC2=S)cc1	8	-2	-9	·	·	-3	·
Cc1ccccc1CC(=O)N(CCN(C)C)CC1CCCN(Cc2ccccc2F)C1 (stereo unspecified)	1	-3	62*	0	·	15	·	Exocytosis CP01=-5
O=C1C2CC=CCC2C(=O)N1SC(Cl)(Cl)Cl (stereo unspecified)	·	·	·	75*	·	·	87*
C#CCOc1ccc2c(c1)c(C(C)=O)c(C)n2Cc1ccccc1	-8	4	60*	-1	·	-3	·	Exocytosis CP01=-4
Cn1cnc([N+](=O)[O-])c1Sc1ccc([N+](=O)[O-])cc1	-2	0	3	48*	-17	4	13
Cc1ccccc1N1C(=O)CC(=O)NC1=O	3	0	4	7	-7	14	·
C[C@@H]1CNCCN1c1ccc(N2CC[C@@H](O)C2)c(C#N)c1	·	·	·	-5	·	·	·
CC1C=CCCC12C(=O)NC(=O)NC2=O (stereo unspecified)	-4	-15	-1	-2	·	-12	·
CCOC(=O)[C@]12Cc3cc(OC)ccc3[C@H]1N(C)C(=O)c1ccccc12	·	-14	0	-5	·	0	·
CC(C)Nc1ccc(Nc2ccccc2)cc1	-11	-1	100*	25*	·	-9	70*	Exocytosis CP01=52
COc1ccc(-n2c(O)c(/C=C3\C=Nc4ccc(Br)cc43)c(=O)[nH]c2=O)c(OC)c1	14	-1	-7	0	·	22	·
CN=C(SCc1cc2c(cc1Cl)OCO2)c1c(O)n(C)c(=O)n(C)c1=O	0	-2	-7	3	4	-2	·

Bioassay records deposited in PubChem by several laboratories.
